Screens from PubChem BioAssay.
UCHL1 inh: inhibitors of human UCHL1 deubiquitinase | purified UCHL1, Ub-rhodamine cleavage fluorescence | inhibition, % at 20 µM | 47,000 tested, 0.2% active
OTUD3 inh: inhibitors of human OTUD3 deubiquitinase. AID 1645858, 2021. inhibition, % at 25 µM. 47,000 tested, 0.7% active. purified OTUD3, Ub-rhodamine fluorescence, 2 h
USP7 block: inhibitors of human USP7 deubiquitinase; Ubiquitin carboxyl-terminal hydrolase 7 (Homo sapiens), Q93009; purified USP7, Ub-rhodamine cleavage fluorescence; inhibition, % at 20 µM; 47,000 tested, 0.3% active
Target sequence (Q93009 whole entry, looked up): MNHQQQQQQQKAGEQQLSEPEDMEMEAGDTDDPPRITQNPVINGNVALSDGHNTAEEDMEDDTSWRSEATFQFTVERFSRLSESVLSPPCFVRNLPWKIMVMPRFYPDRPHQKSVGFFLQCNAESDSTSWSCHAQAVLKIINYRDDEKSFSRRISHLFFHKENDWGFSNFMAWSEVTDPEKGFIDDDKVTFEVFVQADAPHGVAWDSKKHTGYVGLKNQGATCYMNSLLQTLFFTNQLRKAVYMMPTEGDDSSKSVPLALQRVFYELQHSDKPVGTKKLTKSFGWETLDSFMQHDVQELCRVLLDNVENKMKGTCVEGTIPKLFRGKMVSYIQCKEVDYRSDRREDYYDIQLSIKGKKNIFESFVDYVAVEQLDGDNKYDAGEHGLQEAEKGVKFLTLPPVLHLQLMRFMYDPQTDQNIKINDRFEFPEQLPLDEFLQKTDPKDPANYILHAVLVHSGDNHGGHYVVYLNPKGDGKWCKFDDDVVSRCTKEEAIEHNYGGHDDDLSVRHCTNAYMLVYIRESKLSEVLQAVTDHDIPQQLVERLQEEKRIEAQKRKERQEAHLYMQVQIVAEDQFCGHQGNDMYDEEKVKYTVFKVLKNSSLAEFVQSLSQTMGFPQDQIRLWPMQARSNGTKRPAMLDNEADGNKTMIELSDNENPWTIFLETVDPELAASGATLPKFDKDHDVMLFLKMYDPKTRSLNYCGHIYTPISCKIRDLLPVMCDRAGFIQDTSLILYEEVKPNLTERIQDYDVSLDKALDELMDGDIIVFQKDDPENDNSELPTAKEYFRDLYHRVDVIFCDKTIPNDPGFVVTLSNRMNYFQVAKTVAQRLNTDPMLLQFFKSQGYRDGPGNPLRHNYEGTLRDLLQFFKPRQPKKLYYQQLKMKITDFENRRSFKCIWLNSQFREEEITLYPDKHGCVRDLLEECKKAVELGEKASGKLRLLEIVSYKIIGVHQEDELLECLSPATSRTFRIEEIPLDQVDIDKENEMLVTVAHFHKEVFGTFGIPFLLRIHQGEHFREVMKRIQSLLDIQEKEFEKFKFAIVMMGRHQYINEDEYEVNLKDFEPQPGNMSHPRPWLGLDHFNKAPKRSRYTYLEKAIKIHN
USP10 block: inhibitors of human USP10 deubiquitinase | Ubiquitin carboxyl-terminal hydrolase 10 (Homo sapiens), Q14694 | 47,000 tested, 1.1% active | purified USP10, Ub-rhodamine fluorescence, 60 min | inhibition, % at 20 µM
USP8 block: inhibitors of human USP8 deubiquitinase. 47,000 tested, 4.2% active. AID 1645853, 2021. Ubiquitin carboxyl-terminal hydrolase 8 (Homo sapiens), P40818. purified USP8, Ub-rhodamine cleavage fluorescence, 30 min. inhibition, % at 20 µM
An asterisk follows results filed as active. The list is not random: actives were taken first. Their share in the collection is about 4.9%. Rule as the data show it: active = inhibition above about 30%; inactive = the rest.

What do the screens show for `Cc1ccccc1Nc1c(-c2ccccc2O)nc2c(C)cccn12`?
UCHL1 inh: 5; OTUD3 inh: -4; USP7 block: 6; USP10 block: 9; USP8 block: 1

What do the screens show for `Cc1ncoc1C(=O)N1CCCCC1c1cc(=O)n2ccnc2[nH]1` (stereo unspecified)?
UCHL1 inh: 0; OTUD3 inh: 4; USP7 block: 3; USP10 block: -2; USP8 block: -3

How did O=C(c1cnco1)N1CCCC(c2ncc(Cc3ccccc3Cl)o2)C1 (stereo unspecified) do in these assays?
UCHL1 inh: 1; OTUD3 inh: 13; USP7 block: -3; USP10 block: 0; USP8 block: 6

How did COC(=O)c1ccc(C(=O)OC)c(N2C(=O)CSCC2=O)c1 do in these assays?
UCHL1 inh: 2; OTUD3 inh: 13; USP7 block: -9; USP10 block: 7; USP8 block: 36*

Results for CN(Cc1ccc2c(c1)OCO2)C(=O)c1nc(-c2ccccc2)n(-c2ccccc2)n1 ?
UCHL1 inh: 4; OTUD3 inh: 13; USP7 block: 4; USP10 block: 5; USP8 block: -49

How did CCc1ccccc1NC(=O)c1cn(CC)c2nc(C)ccc2c1=O do in these assays?
UCHL1 inh: -5; OTUD3 inh: -5; USP7 block: 3; USP10 block: 0; USP8 block: -4

What do the screens show for `O=S(=O)(Nc1cc(S(=O)(=O)N2CCCCC2)ccc1O)c1ccc2c(c1)OCCCO2`?
UCHL1 inh: 2; OTUD3 inh: 4; USP7 block: 3; USP10 block: 7; USP8 block: 83*

Results for Cc1ccc(C(=O)N2CCc3cc(-c4nc(NC(=O)C5CCCC5)sc4C)ccc32)cc1 ?
UCHL1 inh: 0; OTUD3 inh: 0; USP7 block: -11; USP10 block: 8; USP8 block: 0

Results for O=C(C1COc2ccccc2O1)N1CCc2cc(-c3ccno3)ccc21 (stereo unspecified) ?
UCHL1 inh: -4; OTUD3 inh: -11; USP7 block: 0; USP10 block: -1; USP8 block: -55

How did Cc1cc(C)c([N+](=O)[O-])cc1NCC(=O)NCc1ccc2c(c1)OCO2 do in these assays?
UCHL1 inh: 1; OTUD3 inh: -8; USP7 block: -9; USP10 block: -1; USP8 block: -97

Results for Cc1c(C(=O)NC2CC2)c(C)n(C)c1-c1ccccc1 ?
UCHL1 inh: -6; OTUD3 inh: -12; USP7 block: -9; USP10 block: -3; USP8 block: -1

Results for O=C(Nc1nc2ccccc2s1)c1cc2ccc3cccnc3c2[nH]1 ?
UCHL1 inh: 4; OTUD3 inh: 0; USP7 block: 20; USP10 block: 35*; USP8 block: 25

Results for Cc1ccc(NC(=O)c2ccc3nn(CC(=O)Nc4ccc(C)cc4C)c(=O)n3c2)cc1 ?
UCHL1 inh: -4; OTUD3 inh: -13; USP7 block: 11; USP10 block: 3; USP8 block: 53*

Results for CCc1ccccc1NC(=O)CN1C(=O)CSc2ncccc21 ?
UCHL1 inh: -3; OTUD3 inh: -15; USP7 block: 1; USP10 block: -2; USP8 block: -9

How did Cc1cc2cc(CNC(=O)c3ccccc3C(=O)O)ccc2n1C do in these assays?
UCHL1 inh: -13; OTUD3 inh: -22; USP7 block: -17; USP10 block: -8; USP8 block: 56*

Results for Cc1ccccc1NS(=O)(=O)c1cc2[nH]c3c(c2cc1C)C(=O)CCC3 ?
UCHL1 inh: 4; OTUD3 inh: 11; USP7 block: 4; USP10 block: 21; USP8 block: 40*

How did O=S1(=O)CCC(S(=O)(=O)Nc2ccc(OCc3ccc(Cl)cc3)cc2)C1 (stereo unspecified) do in these assays?
UCHL1 inh: 1; OTUD3 inh: 6; USP7 block: -3; USP10 block: 0; USP8 block: 57*

How did Cc1ccc2c(c1)N(C)C(=O)c1cc(NC(=O)c3ccc(F)cc3)ccc1O2 do in these assays?
UCHL1 inh: 3; OTUD3 inh: 16; USP7 block: 20; USP10 block: 40*; USP8 block: 77*

What do the screens show for `COc1ccc([C@H]2C[C@@H]3NC(=O)CCC[C@H]3N2C(=O)Cc2cc(C)ccc2OC)cc1`?
UCHL1 inh: -2; OTUD3 inh: 6; USP7 block: -14; USP10 block: -7; USP8 block: 5

What do the screens show for `CCc1ccc(-c2nc(SCC(=O)c3c(N)n(C4CC4)c(=O)[nH]c3=O)n[nH]2)cc1`?
UCHL1 inh: -4; OTUD3 inh: -46; USP7 block: 2; USP10 block: -9; USP8 block: 36*

Results for CC(C)(C)c1nn(-c2ccccc2)c2[nH]c(=O)c(CNCc3ccc4c(c3)OCO4)cc12 ?
UCHL1 inh: 3; OTUD3 inh: 2; USP7 block: 8; USP10 block: -1; USP8 block: 80*

Results for COc1ccc(-c2c(-c3ccc(OCCN4CCOCC4)cc3O)n[nH]c2C)cc1OC ?
UCHL1 inh: 0; OTUD3 inh: -3; USP7 block: -1; USP10 block: -2; USP8 block: 55*

How did Cc1nnc(-c2ccc3ccn(CC(=O)N4CCN(c5ccccc5)CC4)c3c2)o1 do in these assays?
UCHL1 inh: 25; OTUD3 inh: 73*; USP7 block: -15; USP10 block: 47*; USP8 block: 96*

Results for O=C(NCc1ccc(Cl)cc1)c1noc2c1CCc1sccc1-2 ?
UCHL1 inh: -2; OTUD3 inh: -1; USP7 block: -4; USP10 block: -7; USP8 block: 75*

What do the screens show for `COc1cccc(CC(=O)Nc2ccc3c(c2)Sc2ncccc2C(=O)N3C)c1`?
UCHL1 inh: 2; OTUD3 inh: -9; USP7 block: 3; USP10 block: -2; USP8 block: 17

What do the screens show for `O=C(COc1nsnc1N1CCOCC1)Nc1ccccc1F`?
UCHL1 inh: -2; OTUD3 inh: 81*; USP7 block: 0; USP10 block: 2; USP8 block: 12

How did CCc1nc2c(NC(=O)C3CCCCC3)cccn2n1 do in these assays?
UCHL1 inh: -3; OTUD3 inh: 0; USP7 block: -6; USP10 block: 7; USP8 block: 0

What do the screens show for `COC(=O)c1cc2sccc2n1CC(=O)Nc1cccc(SC)c1`?
UCHL1 inh: 2; OTUD3 inh: 2; USP7 block: 5; USP10 block: 4; USP8 block: 1
